Measurements published in PubChem BioAssay (NCI).
This is part of a sample that, as a whole, favours compounds with a hit. Of some 83,000 tested, about 20% had one in any assay.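 Cells were grown in 96-well plates and exposed to the test compound at a single concentration for 48 hours; results are reported as percent growth, with values below 10 considered active.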 A number with no mark means an inactive call. The source made the active and inactive calls.

System: HL-60(TB) leukemia
Assay: NCI-60 one-dose screen, 48 h (100 = growth as untreated, 0 = no growth, -100 = all killed)
Details: 10 µM unless noted

Q: With `c1ccc(CCNc2c3ccccc3nc3ccccc23)cc1` as the molecule, how does the growth read?
A: The growth was 41.3%.

Q: Which growth does the source give for `COc1ccc(-c2cc(-c3cccnc3)nc3sc4c(=O)n(-c5ccc(C)cc5)cnc4c23)cc1OC` here?
A: Its growth is 107%.

Q: How did the growth turn out when `Cc1nc2cc(Nc3nc(Nc4ccc(F)cc4)nc(-c4cccs4)n3)ccc2n1Cc1ccccc1` was run?
A: Its growth is 28.1%.

Q: `N#Cc1c(N)n2c(nc1=Nc1ccc(Cl)cc1)sc1cc(Cl)ccc12` was tested. Which growth did it give?
A: The growth was 117%.

Q: How did the growth turn out when `COc1cc(C2c3cc4c(cc3C(OC(=O)C[n+]3ccccc3)C3COC(=O)C23)OCO4)cc(OC)c1OC` (stereo not given) was run?
A: The growth was -32.5% (active).

Q: How did the growth turn out when `FC(F)(F)c1ccc2c(c1)Sc1ccccc1N2` was run?
A: Its growth is 72.6%.

Q: `CC/C=C\C[C@H](O)C/C=C1/C(=O)C=C[C@@H]1C/C=C\CCCC(=O)OC(C)C` was tested. Which growth did it give?
A: The growth was -38.3% (active).

Q: Which growth does the source give for `Cc1onc2c(-c3ccccc3)n[nH]c(=O)c12` here?
A: The growth was 90.2%.

Q: For `O=c1cc(-c2ccccc2)[nH]n1-c1nc2ccccc2[nH]1`, which growth is on record?
A: Its growth is 11%.

Q: With `Cc1ccc2c(c1)n([O-])c1cc(Cl)ccc1[n+]2=O` as the molecule, how does the growth read?
A: The growth was 67.8%.

Q: For `C=C1CC[C@@H]2[C@](C)(COC(C)=O)[C@H](OC(C)=O)CC[C@@]2(C)[C@@H]1C/C=C1/C(=O)OC[C@H]1OC(C)=O`, which growth is on record?
A: The growth was 79.1%.

Q: `O=Cc1ccc(-c2cn3ccnc3c(-c3ccc4ncn(Cc5ccccc5)c4c3)n2)cc1` was tested. Which growth did it give?
A: Its growth is 83.5%.

Q: `O=C(Cc1ccc(/C=C/C(=O)c2ncc[nH]2)cc1)Nc1cc(C(F)(F)F)cc(C(F)(F)F)c1` was tested. Which growth did it give?
A: Its growth is 52.1%.

Q: `Cc1ccc(/C=C(/C#N)n2nnc3ncccc32)cc1` was tested. Which growth did it give?
A: Its growth is 0.0853% (active).

Q: How did the growth turn out when `CC[C@]1(O)CC2CN(CCc3c([nH]c4ccccc34)C(C(=O)OC)(c3cc4c(cc3OC)N(C=O)[C@H]3[C@@](O)(C(=O)OC)[C@H](OC(C)=O)[C@]5(CC)[C@@H]6C[C@@H]6CN6CC[C@]43[C@@H]65)C2)C1` (stereo not given in full) was run?
A: The growth was 0.642% (active).

Q: With `COc1ccccc1CNCCCN1C(=O)c2ccc3c4c(ccc(c24)C1=O)C(=O)N(CCCOCCCCOCCCN)C3=O` as the molecule, how does the growth read?
A: The growth was -50.2% (active).

Q: For `COC(=O)[C@]12CC[C@@H](C)[C@H](C)[C@@H]1C1=CC[C@@H]3[C@@]4(C)C[C@@H](OC(=O)c5ccco5)[C@H](O)[C@@](C)(CO)[C@@H]4[C@H](O)C[C@@]3(C)[C@]1(C)CC2`, which growth is on record?
A: The growth was -79.6% (active).

Q: `C=C1CC2(OC1=O)C(=O)N(C)c1ccc(I)cc12` (stereo not given) was tested. Which growth did it give?
A: Its growth is -56.5% (active).

Q: How did the growth turn out when `CCCCCCNC(=O)Oc1ccc(/C(=C(/C)Cc2ccc(OC)cc2)c2ccc(OCCN(C)C)cc2)cc1` was run?
A: Its growth is 47.4%.

Q: With `Nc1c(C(=O)Nc2ccccc2)sc2nc3c(cc12)CN(C(=O)OCc1ccccc1)CC3` as the molecule, how does the growth read?
A: The growth was 17.1%.

Q: With `CCCCCCCCCC[N+](C)(C)C` as the molecule, how does the growth read?
A: The growth was -6.93% (active).

Q: How did the growth turn out when `C[C@@H](Oc1cc(-c2cnn(C3CCNCC3)c2)cnc1N)c1c(Cl)ccc(F)c1Cl` was run?
A: The growth was -59.4% (active).

Q: With `COC(=O)[C@@H](OC)[C@@H]1Cc2cc3cc(OC4CC(OC5CC(O)C(O)C(C)O5)C(O)C(C)O4)c(C)c(O)c3c(O)c2C(=O)[C@H]1OC1CC(OC2CC(OC3CC(C)(O)C(O)C(C)O3)C(O)C(C)O2)C(O)C(C)O1` (stereo not given in full) as the molecule, how does the growth read?
A: The growth was -33.5% (active).

Q: How did the growth turn out when `CC/C(Cc1ccccc1)=C(/c1ccc(O)cc1)c1ccc(OCCN2CCCC2)cc1` was run?
A: Its growth is -56.9% (active).

Q: Which growth does the source give for `COc1cccc(Nc2ncnn3ccc(CN4CC[C@@H](N)[C@H](O)C4)c23)c1` here?
A: Its growth is 73.8%.

Q: For `NC1=C(C/C(N)=N\O)C(c2ccccc2Cl)c2c(ccc3ccccc23)O1` (stereo not given), which growth is on record?
A: Its growth is 84.9%.

Q: With `CNC1=C([N+](=O)[O-])C(c2ccc(OC)cc2)C(C#N)=C(c2ccc[nH]2)O1` (stereo not given) as the molecule, how does the growth read?
A: The growth was 93.9%.

Q: With `O=c1ccc(N=Nc2ccc([N+](=O)[O-])cc2)ccc1O` as the molecule, how does the growth read?
A: Its growth is 10%.

Q: Which growth does the source give for `Cc1ccc(Nc2ccc(Nc3ccc(C)cc3)c3c2C(=O)c2cccc(O)c2C3=O)cc1` here?
A: The growth was 94.3%.

Q: With `CN1CCN(CCCN2c3ccccc3Sc3ccc(C(F)(F)F)cc32)CC1` as the molecule, how does the growth read?
A: Its growth is 83.8%.

Q: `NCC(=O)CCC(=O)O` was tested. Which growth did it give?
A: Its growth is 132%.

Q: Which growth does the source give for `COc1cc(/C=N/NC(=O)c2ccccc2Nc2cccc(C(F)(F)F)c2)cc(OC)c1OC` here?
A: The growth was -5.58% (active).

Q: How did the growth turn out when `C=CCC(CCCC)(C(=O)OCC)C(=O)OCC` was run?
A: Its growth is 80.6%.

Q: How did the growth turn out when `COc1cc2cc(Oc3ccc(NC(=O)Nc4ccc(F)c(C(F)(F)F)c4)cc3)c(C)nc2cc1OCCN1CCCCC1` was run?
A: The growth was -24.5% (active).

Q: `NC(=S)N/N=C/c1ccc(OC(=O)COc2ccc(Cl)cc2)cn1` was tested. Which growth did it give?
A: The growth was 19.3%.

Q: Which growth does the source give for `CN1C(=O)NC(c2ccc3c(c2)OCO3)C=C1c1ccccc1` (stereo not given) here?
A: Its growth is 99%.

Q: `O=C(CN1CCOCC1)Nc1ccc2ncnc(Nc3ccc(OCc4cccc(F)c4)c(Cl)c3)c2c1` was tested. Which growth did it give?
A: Its growth is 75.2%.

Q: With `CCOC(=O)C(O)C(O)C(=O)OCC` (stereo not given) as the molecule, how does the growth read?
A: The growth was 102%.

Q: With `O=C1c2cc3c(cc2-c2c1c1ccc(Cl)cc1c(=O)n2CCCN1CCOCC1)OCO3` as the molecule, how does the growth read?
A: The growth was 16.7%.

Q: For `O=c1[nH]nc(-c2ccccc2)c2sc(NC(=S)Nc3ccc(Cl)cc3)nc12`, which growth is on record?
A: Its growth is 72.6%.
